Among the data in ChEMBL document CHEMBL1961873, “Compounds: GSK PKIS; Assays: Nanosyn kinase panel” (2012) are inhibition values, retold here.

Assay [1] has as its target Serine/threonine-protein kinase 26 (Homo sapiens) (UniProt Q9P289). Conditions: at 1 µM.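 Further: mean inhibition of MST4 kinase activity, reported from the GSK PKIS inhibitor-set screening panel.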
The target of assay [2] is Serine/threonine-protein kinase PAK 1 (Homo sapiens) (UniProt Q13153). Conditions: at 0.1 µM.
The target is the same in assay [3]. Conditions: at 1 µM.
The target in assay [4] is Serine/threonine-protein kinase PAK 2 (Homo sapiens) (UniProt Q13177). The conditions noted are these: at 0.1 µM.
Sequence of Serine/threonine-protein kinase PAK 2 (Homo sapiens) (Q13177 whole entry): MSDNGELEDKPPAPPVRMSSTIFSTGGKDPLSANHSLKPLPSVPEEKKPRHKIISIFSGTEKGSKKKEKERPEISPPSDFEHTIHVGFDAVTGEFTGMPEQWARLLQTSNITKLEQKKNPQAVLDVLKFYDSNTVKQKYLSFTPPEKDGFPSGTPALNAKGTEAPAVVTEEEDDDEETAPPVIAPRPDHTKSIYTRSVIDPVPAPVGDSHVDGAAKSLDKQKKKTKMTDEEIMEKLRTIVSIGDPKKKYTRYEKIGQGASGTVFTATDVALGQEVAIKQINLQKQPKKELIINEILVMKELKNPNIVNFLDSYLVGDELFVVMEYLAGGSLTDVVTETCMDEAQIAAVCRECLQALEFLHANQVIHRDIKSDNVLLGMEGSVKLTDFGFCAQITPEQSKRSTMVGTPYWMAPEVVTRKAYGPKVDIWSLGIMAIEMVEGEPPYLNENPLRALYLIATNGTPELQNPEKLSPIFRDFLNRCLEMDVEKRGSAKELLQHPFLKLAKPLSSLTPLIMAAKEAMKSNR
Assay [5] has the same target. The conditions noted are these: at 1 µM.
Assay [6] deals with Serine/threonine-protein kinase PAK 3 (Homo sapiens) (UniProt O75914). The conditions noted are these: at 0.1 µM.
Sequence of Serine/threonine-protein kinase PAK 3 (Homo sapiens) (O75914 whole entry, looked up): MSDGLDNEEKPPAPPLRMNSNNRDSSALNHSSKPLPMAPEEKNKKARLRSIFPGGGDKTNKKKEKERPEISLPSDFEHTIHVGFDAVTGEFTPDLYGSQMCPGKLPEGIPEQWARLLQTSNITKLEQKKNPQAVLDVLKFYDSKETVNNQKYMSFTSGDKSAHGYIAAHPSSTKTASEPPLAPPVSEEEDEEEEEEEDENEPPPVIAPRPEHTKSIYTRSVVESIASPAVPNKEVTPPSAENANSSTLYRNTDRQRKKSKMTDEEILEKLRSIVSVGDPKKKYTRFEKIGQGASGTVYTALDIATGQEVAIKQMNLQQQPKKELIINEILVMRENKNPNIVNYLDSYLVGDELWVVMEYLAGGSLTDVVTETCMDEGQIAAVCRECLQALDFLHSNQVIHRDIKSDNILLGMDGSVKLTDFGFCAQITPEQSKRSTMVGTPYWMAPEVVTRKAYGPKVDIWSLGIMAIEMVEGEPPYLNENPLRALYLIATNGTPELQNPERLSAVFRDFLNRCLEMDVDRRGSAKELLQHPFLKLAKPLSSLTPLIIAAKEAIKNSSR
The target is the same in assay [7]. The conditions noted are these: at 1 µM.
Assay [8] deals with Serine/threonine-protein kinase PAK 5 (Homo sapiens) (UniProt Q9P286). The conditions noted are these: at 0.1 µM.
Sequence of Serine/threonine-protein kinase PAK 5 (Homo sapiens) (Q9P286 whole entry, looked up): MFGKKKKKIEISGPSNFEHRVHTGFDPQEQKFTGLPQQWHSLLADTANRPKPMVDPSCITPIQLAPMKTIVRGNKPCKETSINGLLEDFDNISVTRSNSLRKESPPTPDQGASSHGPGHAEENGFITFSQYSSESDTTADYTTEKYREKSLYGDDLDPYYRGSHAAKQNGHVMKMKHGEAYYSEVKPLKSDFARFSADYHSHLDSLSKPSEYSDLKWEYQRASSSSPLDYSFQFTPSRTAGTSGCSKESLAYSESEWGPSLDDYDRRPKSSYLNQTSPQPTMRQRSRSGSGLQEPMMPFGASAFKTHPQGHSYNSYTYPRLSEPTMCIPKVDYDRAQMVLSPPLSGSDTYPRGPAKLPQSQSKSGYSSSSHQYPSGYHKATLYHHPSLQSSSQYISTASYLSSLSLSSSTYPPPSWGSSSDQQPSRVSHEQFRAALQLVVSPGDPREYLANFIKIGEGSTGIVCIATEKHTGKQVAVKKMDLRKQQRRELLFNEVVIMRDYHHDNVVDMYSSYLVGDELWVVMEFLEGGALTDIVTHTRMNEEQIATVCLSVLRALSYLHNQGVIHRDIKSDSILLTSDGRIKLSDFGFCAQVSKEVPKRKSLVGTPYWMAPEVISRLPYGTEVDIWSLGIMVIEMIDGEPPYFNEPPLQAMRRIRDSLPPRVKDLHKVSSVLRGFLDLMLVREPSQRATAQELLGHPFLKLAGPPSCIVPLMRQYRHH
For assay [9] the target is unchanged. Conditions: at 1 µM.
For assay [10], the target named is Serine/threonine-protein kinase PAK 6 (Homo sapiens) (UniProt Q9NQU5). Conditions: at 0.1 µM.
Sequence of Serine/threonine-protein kinase PAK 6 (Homo sapiens) (Q9NQU5 whole entry, looked up): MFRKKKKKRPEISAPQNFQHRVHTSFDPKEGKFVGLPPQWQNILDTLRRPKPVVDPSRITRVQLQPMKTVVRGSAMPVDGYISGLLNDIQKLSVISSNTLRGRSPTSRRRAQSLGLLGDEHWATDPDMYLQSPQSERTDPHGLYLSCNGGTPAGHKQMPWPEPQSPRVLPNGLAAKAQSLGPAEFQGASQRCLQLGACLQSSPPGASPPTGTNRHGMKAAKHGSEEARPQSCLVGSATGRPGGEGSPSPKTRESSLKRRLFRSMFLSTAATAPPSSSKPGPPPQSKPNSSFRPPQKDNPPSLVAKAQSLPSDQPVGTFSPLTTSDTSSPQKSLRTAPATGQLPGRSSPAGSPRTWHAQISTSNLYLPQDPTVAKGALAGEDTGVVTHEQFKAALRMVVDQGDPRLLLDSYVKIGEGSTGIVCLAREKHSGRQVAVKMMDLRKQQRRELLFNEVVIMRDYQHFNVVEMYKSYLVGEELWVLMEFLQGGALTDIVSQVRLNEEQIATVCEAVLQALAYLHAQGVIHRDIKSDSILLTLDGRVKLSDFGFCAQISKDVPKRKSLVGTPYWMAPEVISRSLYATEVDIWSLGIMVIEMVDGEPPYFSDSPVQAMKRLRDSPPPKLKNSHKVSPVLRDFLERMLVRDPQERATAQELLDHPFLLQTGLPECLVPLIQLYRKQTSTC
Assay [11] shares this target. Conditions: at 1 µM.
Assay [12] concerns Tyrosine-protein kinase ABL1 (Homo sapiens), P00519 [E255K]. The conditions noted are these: at 0.1 µM.
For assay [13] the test system is unchanged. The conditions noted are these: at 1 µM.
Assay [14] has as its system Tyrosine-protein kinase ABL1 (Homo sapiens), P00519 [H396P]. Conditions: at 0.1 µM.
The test system is the same in assay [15]. The conditions noted are these: at 1 µM.
Assay [16] relates to Tyrosine-protein kinase ABL1 (Homo sapiens), P00519 [M351T]. The conditions noted are these: at 0.1 µM.
Assay [17] has the same test system. Conditions: at 1 µM.
For assay [18], the system named is Tyrosine-protein kinase ABL1 (Homo sapiens), P00519 [Q252H]. The conditions noted are these: at 0.1 µM.
Assay [19] has the same test system. The conditions noted are these: at 1 µM.
The test system of assay [20] is Tyrosine-protein kinase ABL1 (Homo sapiens), P00519 [T315I]. Conditions: at 0.1 µM.

Sequence of Serine/threonine-protein kinase 26 (Homo sapiens) (Q9P289 2-416 limits assumed): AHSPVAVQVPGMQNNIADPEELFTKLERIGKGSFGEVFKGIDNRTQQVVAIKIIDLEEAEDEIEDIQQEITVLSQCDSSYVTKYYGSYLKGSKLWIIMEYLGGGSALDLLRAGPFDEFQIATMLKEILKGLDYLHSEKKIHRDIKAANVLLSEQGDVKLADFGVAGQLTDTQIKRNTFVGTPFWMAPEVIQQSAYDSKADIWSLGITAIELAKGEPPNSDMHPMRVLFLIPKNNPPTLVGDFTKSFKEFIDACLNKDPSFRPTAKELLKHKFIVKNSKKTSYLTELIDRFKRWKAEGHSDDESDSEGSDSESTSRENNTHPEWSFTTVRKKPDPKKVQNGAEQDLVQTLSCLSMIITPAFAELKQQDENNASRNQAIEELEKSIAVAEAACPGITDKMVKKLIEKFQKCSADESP
Sequence of Serine/threonine-protein kinase PAK 1 (Homo sapiens) (Q13153 whole entry): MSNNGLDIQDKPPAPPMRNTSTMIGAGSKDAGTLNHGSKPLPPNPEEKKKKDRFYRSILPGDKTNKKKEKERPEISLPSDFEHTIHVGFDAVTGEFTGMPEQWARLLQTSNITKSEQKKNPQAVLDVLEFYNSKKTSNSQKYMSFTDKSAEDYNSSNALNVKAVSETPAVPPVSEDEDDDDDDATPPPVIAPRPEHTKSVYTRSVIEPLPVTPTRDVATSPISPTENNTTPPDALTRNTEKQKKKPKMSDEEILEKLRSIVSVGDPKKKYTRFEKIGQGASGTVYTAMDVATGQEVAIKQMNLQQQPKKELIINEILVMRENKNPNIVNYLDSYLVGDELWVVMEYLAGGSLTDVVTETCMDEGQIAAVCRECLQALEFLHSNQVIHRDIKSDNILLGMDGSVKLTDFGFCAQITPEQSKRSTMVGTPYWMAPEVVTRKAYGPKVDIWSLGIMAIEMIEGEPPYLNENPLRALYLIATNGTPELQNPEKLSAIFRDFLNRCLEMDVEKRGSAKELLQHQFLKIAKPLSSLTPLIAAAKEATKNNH

In general, inhibition refers to the change of the read-out against control, counted positive when it falls. With `CC(C)c1ccc(Nc2nccc(-c3cnn4ncccc34)n2)cc1`, the inhibition in assay [1] came to 2.8%; in assay [2] it was 2.05%; in [3], 3.55%; in assay [4] it was 1.06%; in assay [5], 0.9%; in [6] it was 1.95%. The inhibition in assay [7] is 2.33%; in [8], -3.7%; in assay [9], 2.48%; in assay [10] it was -6.25%; in [11] it was 2.84%; in assay [12] it was 1.9%. In addition, the inhibition was found to be 4.45% in assay [13]; 3.09% in assay [14]; 8.88% in assay [15]; 1.81% in assay [16]; 10.2% in [17]; 2.85% in assay [18]. In addition, the inhibition was 11.6% in assay [19] and 2.34% in [20].
As for `Cc1cc(Cl)cc2c1NC(=O)C2=NNc1ccc(S(N)(=O)=O)cc1`, the inhibition in assay [1] is -0.49%; in assay [2] it was 0.68%; in assay [3], 1.71%; in [4], 1.05%; in [5] it was 0.72%; in assay [6] it was 3.63%. The inhibition is 4.8% in [7]; -4.18% in assay [8]; -1.19% in [9]; 2.65% in assay [10]; -1.69% in assay [11]; 1.25% in assay [12]. The inhibition in assay [13] was 5.11%; in assay [14], 2.97%; in [15] it was 8.01%; in [16], -0.27%; in assay [17], 6.65%; in assay [18], 4.15%. For the same compound, the inhibition in assay [19] is 7.11%; in assay [20], 1.38%.
In the case of `CCCN1CCCC(c2ccc(Nc3nc(Nc4cc(F)ccc4C(N)=O)c4cc[nH]c4n3)c(OC)c2)C1` (stereo not given), the inhibition was -1.5% in [1]; 7.38% in [2]; 9.12% in assay [3]; 2.49% in assay [4]; 3.33% in assay [5]; 4.64% in [6]. Also, the inhibition in assay [7] was 5.56%; in [8] it was 1.21%; in assay [9] it was 6.67%; in [10], 2%; in assay [11], -5.69%; in [12], 3.9%. The inhibition in assay [13] is 5.75%; in [14], 5.07%; in assay [15] it was 4.96%; in assay [16], 1.54%; in [17] it was 5.35%; in assay [18], 4.96%. Further, the inhibition in assay [19] came out at 7.24%; in assay [20], 4.52%.
`CN(C)C(=O)O[C@H]1CN[C@H](C#Cc2cc3ncnc(Nc4ccc(OCc5cccc(F)c5)c(Cl)c4)c3s2)C1`: the inhibition in assay [1] was -0.62%; in [2], 4.28%; in assay [3], 2.22%; in assay [4], 1.72%; in assay [5], -0.31%; in assay [6], 2.53%. The inhibition in [7] is 4.3%; in assay [8], 4.8%; in assay [9], 1.82%; in assay [10], 9.3%; in assay [11], 7.18%; in assay [12], 2%. Further, the inhibition in assay [13] was 3.31%; in assay [14] it was 2.06%; in [15], -0.36%; in [16], 0.95%; in assay [17], 0.49%; in assay [18], 4.6%. Also, the inhibition in assay [19] stood at 3.58%; in assay [20] it was 2.75%.
As to `Cc1cc(O)cc(C)c1/C=C/c1cncc(C(=O)N(C)C)c1`, the inhibition in assay [1] is 1.13%; in assay [2], 2.77%; in assay [3], 6.81%; in assay [4], 1.73%; in assay [5], 0.38%; in [6], -0.76%. In addition, the inhibition in assay [7] was 2.83%; in assay [8] it was 3.14%; in assay [9], 6.26%; in [10], 7.18%; in [11], -3.14%; in assay [12], 2.42%. The inhibition in [13] turned out to be 5.44%; in assay [14] it was 4.36%; in [15] it was 8.17%; in assay [16], 3.42%; in [17], 7.17%; in assay [18], 4.29%. In addition, the inhibition in assay [19] is 8.87%; in assay [20] it was 2.58%.
With `COc1cc2ncnc(Nc3ccc(C)c(O)c3)c2cc1OC`, the inhibition is -1.08% in assay [1]; 6.98% in assay [2]; 7.41% in assay [3]; 1.81% in assay [4]; 2.35% in assay [5]; 5.88% in assay [6]. In addition, the inhibition in [7] was 5.36%; in [8] it was 0.51%; in assay [9], 7.08%; in [10], -1.14%; in [11] it was 0.34%; in assay [12] it was 42.3%. Further, the inhibition was 85.8% in [13]; 48.1% in assay [14]; 87.4% in assay [15]; 42.5% in assay [16]; 84.5% in assay [17]; 41.1% in assay [18]. Moreover, the values for the inhibition in assay [19] and in [20] were 81.8% and 16.5%, respectively.
With `[O-][S+]1CCN(Cc2ccc(-c3ccc4ncnc(Nc5ccc(OCc6ccccc6)c(Cl)c5)c4c3)o2)CC1`, the inhibition in [1] was 1.64%; in [2], 2.5%; in [3], 4.24%; in [4] it was 0.11%; in assay [5] it was 0.24%; in [6] it was 0.99%. Besides, the inhibition in [7] was 2.19%; in assay [8] it was 2.51%; in assay [9], 1.72%; in assay [10] it was -9.51%; in [11] it was -2.46%; in assay [12], 1.62%. In addition, the inhibition in assay [13] turned out to be 1.35%; in assay [14] it was 1.53%; in assay [15] it was 2.74%; in assay [16], 0.68%; in assay [17], 2.75%; in assay [18] it was 2.06%. Besides, the figures for the inhibition in assay [19] and in assay [20] were 3.61% and 0.16%, respectively.
Regarding `COc1cccc(-n2ncc3c(N/N=C/c4ccc(S(C)(=O)=O)cc4)ncnc32)c1`, the inhibition in [1] is 2.58%; in assay [2] it was 2.37%; in assay [3] it was 3.02%; in assay [4] it was -0.07%; in assay [5] it was -0.47%; in assay [6], 0.46%. The inhibition was 1.53% in assay [7]; 2.27% in assay [8]; 10.1% in assay [9]; -8.81% in assay [10]; 5.24% in assay [11]; 79% in assay [12]. In addition, the inhibition is 93.4% in assay [13]; 85.2% in assay [14]; 94.1% in assay [15]; 84.9% in assay [16]; 95.5% in assay [17]; 87.2% in [18]. Also, the inhibition was 95% in [19] and 49.4% in assay [20].
Regarding `N#Cc1c(NC(=O)c2ccccc2F)sc2c1CCCC2`, the inhibition in [1] was 1.28%; in assay [2] it was -3.89%; in assay [3], 1.46%; in [4] it was -2.11%; in assay [5] it was -1.55%; in assay [6], -2.48%. For the same compound, the inhibition in [7] was -1.16%; in [8], -5.99%; in assay [9] it was -0.86%; in [10], 2.44%; in [11] it was 3.35%; in assay [12] it was -0.62%. Also, the inhibition in [13] was 1.08%; in assay [14], 0.3%; in assay [15] it was -1.4%; in assay [16], 0.7%; in assay [17] it was 0.57%; in assay [18], -0.76%. The inhibition in assay [19] is -0.72%; in assay [20], -0.91%.
For `NS(=O)(=O)c1cccc(Nc2cc(-c3ccc(F)cc3)n[nH]2)c1`, the inhibition in [1] was 0.86%; in [2], 3.94%; in assay [3], 8.53%; in [4] it was 1.36%; in assay [5], 1.54%; in assay [6], 3.88%. The inhibition in assay [7] was 4.82%; in assay [8], 10.3%; in assay [9] it was 11.7%; in [10] it was 2.82%; in assay [11] it was 13%; in assay [12], 1.07%. Besides, the inhibition is 8.03% in assay [13]; 5.72% in [14]; 15.4% in assay [15]; 2.42% in [16]; 19.8% in [17]; 4.73% in [18]. For the same compound, the inhibition in assay [19] was determined as 18.2%; in assay [20] it was 1.49%.
Turning to `Cc1nc(-c2ccccc2)n2nc(NCCCN3CCOCC3)ncc12`, the inhibition in assay [1] stood at 0.4%; in [2], 2.24%; in assay [3], 6.68%; in [4] it was 0.56%; in assay [5], 0.27%; in [6], 1.98%. In addition, the inhibition was 4.33% in [7]; 1.91% in assay [8]; 1.28% in assay [9]; -9.04% in [10]; -7.1% in [11]; 0.22% in [12]. Further, the inhibition was 2.36% in assay [13]; 2.5% in assay [14]; 4.26% in assay [15]; -1.13% in assay [16]; 0.73% in assay [17]; 3.04% in assay [18]. Moreover, the inhibition is 3.3% in [19] and 2.3% in assay [20].
Regarding `Nc1nccc(C#Cc2cncnc2Nc2ccc(OCc3cccc(F)c3)c(Cl)c2)n1`, the inhibition is -8.32% in assay [1]; 6.18% in assay [2]; 3.97% in assay [3]; 1.6% in [4]; 2.31% in assay [5]; 0.29% in assay [6]. Also, the inhibition was 3.37% in assay [7]; 3.29% in [8]; -3.56% in assay [9]; 5.51% in assay [10]; 1.07% in assay [11]; 3.67% in assay [12]. In addition, the inhibition amounted to 3.58% in [13]; 3.32% in [14]; 2.76% in assay [15]; 1.11% in assay [16]; 0.59% in [17]; 2.18% in assay [18]. Also, the inhibition was determined as 0.52% in assay [19] and 2.46% in [20].
